High-throughput results as filed in PubChem BioAssay.
zVAD death inh: L929 zVAD cell death inhibition | L929 zVAD necroptosis rescue, ATP luminescence, 24 h; with zVAD 60 µM | viability rescue, % at 10 µM | actives 0.38% (n = 220,000) | AID 1377;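 active means activation, scaled between plate controls, above about 75%, limit read from the data; inactive means activation under that limit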
TNF necrop inh: inhibitors of TNF-alpha induced necroptosis in Jurkat FADD-/- cells; activation (protection from cell death), % at 10 µM; actives 0.068% (n = 220,000); Jurkat FADD-/- TNF necroptosis rescue, ATP luminescence, 24 h; 0 = TNF only, 100 = no-TNF cells; AID 463075;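 active means activation, meaning protection from cell death, of at least 50% relative to plate controls; inactive means activation below 50%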;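 further: necroptosis triggered by 40 ng/mL TNF-alpha added together with compound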
m-calpain inh: inhibitors of pig calpain II | inhibition, % at 16 µM | AID 1236 | actives 0.37% (n = 220,000) | purified calpain II, fluorogenic peptide substrate, 30 min;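 active means inhibition above about 50%, limit read from the data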
Mcl1-Noxa inh: Mcl-1/Noxa interaction inhibition; Q07820; TR-FRET Mcl-1/Noxa peptide binding, 2 h; inhibition, % at 21.7 µM; actives 1.5% (n = 220,000);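 active means compounds that cut the protein-peptide binding signal by more than 50% relative to plate controls in a single-dose test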;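 further: His-tagged Mcl-1 with rhodamine Noxa BH3 peptide and terbium anti-His antibody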
Target sequence (Q07820 whole entry, looked up): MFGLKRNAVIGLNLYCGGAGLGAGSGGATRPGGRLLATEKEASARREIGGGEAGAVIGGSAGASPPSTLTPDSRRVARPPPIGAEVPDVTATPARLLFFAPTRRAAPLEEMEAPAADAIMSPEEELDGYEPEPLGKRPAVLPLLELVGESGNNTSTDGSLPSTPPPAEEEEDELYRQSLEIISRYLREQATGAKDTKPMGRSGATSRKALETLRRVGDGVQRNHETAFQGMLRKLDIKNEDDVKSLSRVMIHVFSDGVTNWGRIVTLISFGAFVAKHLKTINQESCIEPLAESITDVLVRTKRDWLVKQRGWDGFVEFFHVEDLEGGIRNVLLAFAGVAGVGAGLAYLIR
Mcl1 Bid PPI: disrupts binding of human Mcl-1 to Bid peptide; TR-FRET Mcl-1/Bid-Dy647 peptide binding, 1536-well; inhibition, % at 21.7 µM; actives 0.97% (n = 220,000); AID 1021;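 active means compounds that cut the binding signal by more than half at the single screening dose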;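 further: His-tagged Mcl-1 with europium anti-His antibody binding Bid BH3 peptide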
Bim-Mcl-1: human Bim-Mcl-1 interaction inhibition | Bead-based flow cytometry, Bim peptide-Mcl-1 binding | actives 0.1% (n = 190,000) | inhibition, % at 10 µM | Q07820; in the data active means inhibition above about 40%
zVAD death conf: confirmed blocker of zVAD induced death in L929 cells; shares compounds with zVAD death inh; L929 zVAD-induced necroptosis rescue, ATP luminescence, 24 h; activation (protection from necroptosis), % at 10 µM; actives 16% (n = 760); AID 463117;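 active means mean protection from necroptosis of at least 50% over duplicate tests; inactive means mean protection below 50%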
A number is an active result; n = inactive; x = not tested or not shown. Rows were chosen to be rich in hits. Some 2.8% of all compounds tested hit in one or more screens of this group.

SMILES | zVAD death inh | TNF necrop inh | m-calpain inh | Mcl1-Noxa inh | Mcl1 Bid PPI | Bim-Mcl-1 | zVAD death conf
CCOC(=O)C1CCCN(C(=O)CSc2nccn2C)C1 (centres undefined) | n | n | n | n | n | n | x
N#CC(C#N)=C1C=CC=CN1/C(=C\c1ccco1)C(=O)c1ccc(-c2ccccc2)cc1 | 99 | n | n | n | n | n | n
c1ccn(-c2ccc(-c3ccn[nH]3)cc2)c1 | 86 | n | n | n | n | n | n
CCn1c(=O)c(-c2nc3ccccc3[nH]2)c(O)c2ccccc21 | 80 | n | n | n | n | n | n
CCS(=O)(=O)N1N=C(c2cccc(NS(C)(=O)=O)c2)CC1c1ccc(C)cc1 (centres undefined) | n | n | n | n | n | n | x
CCOC(=O)c1ccc2ncc(-c3ccccc3)nc2c1 | 76 | n | n | n | n | n | n
Clc1cc2c(nn1)Nc1ccccc1S2 | n | n | n | n | n | x | x
Nc1c(C(=O)OCC2CCCO2)c2nc3ccccc3nc2n1-c1ccc2c(c1)OCCO2 (centres undefined) | 93 | n | n | n | n | n | n
c1ccc2c3c([nH]c2c1)-c1[nH]ncc1CC3 | 91 | 95 | n | n | n | n | 93
CCOc1nc(CC)nc(NC(=O)NS(=O)(=O)c2ccccc2Cl)n1 | n | n | n | n | n | n | x
CC(=O)Nc1ccc(C(=O)OCc2ccc(Cl)cc2)cc1 | n | n | n | n | n | n | x
O=C1CS/C(=N/N=C/c2cccs2)N1Cc1ccc(F)cc1 | n | n | n | n | n | x | x
O=C(OCCNc1ccc(C(F)(F)F)cc1[N+](=O)[O-])c1cc2ccccc2oc1=O | n | n | n | n | n | x | x
Cc1cccc(-n2cnc3cc([N+](=O)[O-])ccc32)c1 | n | n | n | n | n | n | x
C/C(CC(=O)NC(C)C)=N\NC(=O)C(c1ccccc1)c1ccccc1 | 82 | n | n | n | n | n | n
CCN1CCN(Cc2ccc(NC(=O)c3cc(NC(=O)N4CCNC4=O)cc(OC)c3)cc2C(F)(F)F)CC1 | 78 | n | n | n | n | x | 64
CN(C)c1ccc(/C=C2\SC(=O)N(CC(O)Cn3c4ccccc4c4ccccc43)C2=O)cc1 (centres undefined) | n | n | n | n | n | n | x
O=C(c1ccc2c(c1)OCO2)N1CCCc2ccccc21 | n | n | n | n | n | n | x
COc1ccc(C(=O)NNC(=O)Cc2ccc(Cl)cc2)cc1 | n | n | n | n | n | n | x
COC(=O)C1=C(C)N(C)C(=S)NC1c1c(OC)ccc2ccccc12 (centres undefined) | n | n | n | n | n | n | x
O=C(NNC(=O)c1ccccc1Cl)c1ccco1 | n | n | n | n | n | x | x
O=C(NCc1ccc(Cl)cc1)C(=O)Nc1nccs1 | n | n | n | n | n | n | x
COc1cc(/C=N/NC(=O)c2sc(N)c(C#N)c2C)cc(Br)c1O | 99 | n | n | n | n | n | n
Cc1cc(=O)c(C(=O)O)cn1Nc1ccc(Cl)cc1 | n | n | n | n | n | n | x
O=C(CSc1nnc(-c2ccncc2)o1)NCc1ccccc1 | n | n | n | n | n | n | x
SMILES | zVAD death inh | TNF necrop inh | m-calpain inh | Mcl1-Noxa inh | Mcl1 Bid PPI | Bim-Mcl-1 | zVAD death conf
CCCN1C(=O)C2(C(C(=O)c3ccc(C)o3)=C(O)C(=O)N2CCCOC)c2ccccc21 (centres undefined) | n | n | n | n | n | x | x
C=C1C(=O)[C@@]23[C@H](O)C[C@@H]4C(C)(C)CC[C@H](O)[C@@]4(C)[C@@H]2CC[C@@H]1[C@H]3O | 121 | n | n | n | n | n | 78
Cn1c(C(=O)NCc2ccccn2)cc2c(=O)n(C)c3ccccc3c21 | 89 | n | n | n | n | n | n
O=C(Nc1cccc(C(F)(F)F)c1)C(SCCO)c1ccccc1 (centres undefined) | n | n | n | n | n | n | x
O=C(N[C@@H](Cc1ccccc1)C(=O)O)c1ccncc1 | n | n | n | n | 94 | n | x
Nn1cnn(Cc2ccccc2)c1=S | 88 | n | n | n | n | n | n
c1ccc(-c2csc3ncnc(NCc4ccccn4)c23)cc1 | 78 | n | n | n | n | x | n
COc1ccc(CC(=O)Nc2nnc(C(C)C)s2)cc1 | 82 | n | n | n | n | n | n
O=C(Cc1ccc(Cl)cc1Cl)OCC(=O)N1CCN(C(=O)c2ccco2)CC1 | 76 | n | n | n | n | n | n
CN1C(=O)/C(=C/C=C2\SCCN2C)SC1=S | x | n | n | n | n | n | x
Cn1c(C(=O)NCCN2CCCCCC2)cc2c(=O)n(C)c3ccccc3c21 | 84 | n | n | n | n | n | n
COC(=O)c1ccc(Cn2cc(Cl)cn2)o1 | n | n | n | n | n | x | x
C/C=C/C=C/C(=O)Nc1nccs1 | 86 | n | n | n | n | n | n
O=C(Nc1ccc(Cl)cc1)Nc1ccc(N2CCOCC2)cc1 | n | n | n | x | n | n | x
Cc1cc(Nc2ccc(Br)cc2F)n2nc(C)nc2n1 | n | n | n | n | n | n | x
S=c1[nH]nc(-c2ccncc2)n1/N=C/C(Cl)=C\c1ccccc1 | 85 | n | n | n | n | n | n
Cc1cc(C(=O)OCC(=O)N2CCN(C(=O)c3ccco3)CC2)c(C)n1-c1ccc(F)cc1 | 87 | n | n | n | n | n | n
CC1CCCCC1NCC(=O)NCc1ccc(F)cc1 (centres undefined) | n | n | n | n | 57.5 | n | x
CCOC(=O)CSc1nnc(-c2cc(OC)c(OC)c(OC)c2)o1 | n | n | n | n | n | n | x
Cc1ccc(C(=O)CCC(=O)N2CCN(C(=O)c3ccco3)CC2)cc1 | 76 | n | n | n | n | n | n
COc1ccc(-n2cnc3cc(NS(=O)(=O)c4ccc(C)cc4)ccc32)cc1 | 85 | n | n | n | n | n | n
NS(=O)(=O)c1cc2c(cc1C(F)(F)F)NC(Cc1ccccc1)NS2(=O)=O (centres undefined) | n | n | n | n | n | n | x
c1ccc(COc2ccc(OCCn3cncn3)cc2)cc1 | n | n | n | n | n | n | x
Brc1ccc2[nH]c3c(NCc4ccccn4)ncnc3c2c1 | 75 | n | n | n | n | x | n
COc1ccc(C(=O)NNC(=O)Nc2ccc(Cl)cc2)cc1 | 81 | n | n | n | n | n | n
O=C(CNC(=S)N(Cc1ccccc1)Cc1cccnc1)N1CCOCC1 | n | n | n | n | n | n | x
COc1ccccc1N1CCN(C(=O)c2ccc(CS(=O)(=O)c3ccccc3OC)o2)CC1 | n | n | n | n | n | n | x
COc1ccc(C(=O)NCC(=O)NCC(c2ccco2)N(C)C)cc1OC (centres undefined) | n | n | n | n | n | n | x
